Results from PubChem BioAssay (Tox21).
Records with an inconclusive call do not appear. A number with no mark means an inactive call. Active and inactive are the calls of the source. Calls come from the whole dose curve.

Assay: qHTS assay to identify small molecule agonists of H2AX - cell viability counter screen (AID 1224847); note: nearly all actives have a fitted effect of over 30% in size; for activity change, negative = cytotoxicity: top concentration of the series differs between compounds
Details: CHO-K1 viability, CellTiter-Glo luminescence, 3 h; series mostly up to 154 µM; activity change, negative = cytotoxicity: at the top concentration
Description: National Center for Advancing Translational Sciences [NCATS]
NIH Chemical Genomics Center [NCGC]
U.S. Environmental Protection Agency [EPA]
National Institutes of Environmental Health Sciences [NIEHS]
National Toxicology Program [NTP]
U.S. Food and Drug Administration [FDA]
HTRF phospho-H2AX (Ser139) assay (Cisbio Bioassays, US) enables the quantitative detection of the histone variant H2AX when phosphorylated on serine 139. When double-stranded DNA breaks, either by ionizing radiation or endogenous physiological processes, H2AX becomes phosphorylated at Ser139. This phospho-Ser139 serves as a sensitive biomarker for the detection of such breaks, localizing the site of DNA repair. So, HTRF phospho-H2AX Ser139 is a pertinent assay to study genome stability, the cell cycle, DNA repair, and it serves as a biomarker for cancer, and to understand aging. Wild type CHO-K1 cells were used to identify the inducers of Phospho-H2AX Ser 139 from the Tox21 compound collections. Also cytotoxicity of the Tox21 10K compound library against the CHO-K1 cell line was tested by measuring the cell viability using CellTiter-Glo assay (Promega, Madison, WI).
Tox21 Assay Protocol Summary:
The CHO-K1 cells suspended in culture medium containing 10% FBS were dispensed at 1000 cells/ 3 ul/well in 1536-well white wall/solid bottom plates (Greiner Bio-One North America, NC) using a Multidrop Combi (Thermo Fisher Scientific Inc., Waltham, MA). After the assay plates were incubated at 37C overnight, 23 nl of compounds at 15 concentrations (from 5-48 columns) or positive control (from 1 to 4 columns) were transferred to the assay plates using a Pintool station (Wako, San Diego, CA) into each well resulting in a final DMSO concentration of 0.76%. After 3hr incubation at 37C, 3 uL/well CellTiter-Glo luminescent cell viability reagent (Promega Corporation, Madison, WI) was added using a Flying Reagent Dispenser (FRD) (Aurora Discovery, CA). After incubation at room temperature for 30 min, the luminescence intensity was read using a ViewLux plate reader (PerkinElmer, Waltham, MA).
% is set by controls: 0 for no effect and ±100 for the full control effect; potency is the fitted concentration of half-maximal effect.

Going from O=[N+]([O-])c1cc(Cl)c(Cl)c(Cl)c1 to COP(=S)(OC)Oc1c(Cl)cc(C)cc1Cl, the “activity change, negative = cytotoxicity” value rises from -0.141% to -0.134%.

Compared with CN(N=O)C(N)=O, NC(=O)O is lower in “activity change, negative = cytotoxicity” value: 4.59% for the first, 2.09% for the second.

Going from CCOC(=O)NC(=S)Nc1ccccc1NC(=S)NC(=O)OCC to COC(=O)c1ccccc1S(=O)(=O)NC(=O)N(C)c1nc(C)nc(OC)n1, the “activity change, negative = cytotoxicity” value rises from 0.997% to 2.76%.

Going from CCCCCCBr to CCC(Cl)[N+](=O)[O-] (stereo not given), the “activity change, negative = cytotoxicity” value falls from 1.3% to -0.338%.

Going from CSc1nc(N=[N+]=[N-])nc(NC(C)C)n1 to CCNc1nc(NC(C)C)nc(OC)n1, the “activity change, negative = cytotoxicity” value rises from -7.06% to -0.534%.

Compared with CC1(C)C(=O)NC(=O)NC1=O, O=C1OC(=O)C2C1C1(Cl)C(Cl)=C(Cl)C2(Cl)C1(Cl)Cl (stereo not given) is lower in “activity change, negative = cytotoxicity” value: 2.42% for the first, -0.623% for the second.

First: COC(C)(C)C
Second: CNC(=O)Oc1c(C(C)(C)C)cc(C)cc1C(C)(C)C
The “activity change, negative = cytotoxicity” value of the first is higher: -0.114% for the first, -7.59% for the second.

First: CC(C=O)Cc1ccc2c(c1)OCO2 (stereo not given)
Second: Cc1cccc(C#N)c1
The “activity change, negative = cytotoxicity” value of the first is higher: 4.04% for the first, 0.274% for the second.

Compared with CC(=O)C(Cl)Cl, COC(=O)C(c1ccccc1)C1CCCCN1 (stereo not given) is lower in “activity change, negative = cytotoxicity” value: 0.99% for the first, -5.66% for the second.

First: COC(=O)c1c(C(F)F)nc(C(F)(F)F)c(C2=NCCS2)c1CC(C)C
Second: O=C(N[C@H]1CN2CCC1CC2)c1cc2ccoc2cn1
The “activity change, negative = cytotoxicity” value of the first is higher: -1.23% for the first, -3.13% for the second.

Going from CC1(C)COP(Oc2ccccc2)OC1 to N#CC(O)c1ccccc1 (stereo not given), the “activity change, negative = cytotoxicity” value falls from 1.02% to 0.933%.

Compared with O=C(CCN1CC1)OCC(CO)(COC(=O)CCN1CC1)COC(=O)CCN1CC1, CSc1ccc(C(=O)C(C)(C)N2CCOCC2)cc1 is lower in “activity change, negative = cytotoxicity” value: 13% for the first, -14.1% for the second.

First: CCC(C)(C)c1cc(-n2nc3ccccc3n2)c(O)c(C(C)(C)CC)c1
Second: Cc1cc(C)c(C(=O)P(=O)(C(=O)c2c(C)cc(C)cc2C)c2ccccc2)c(C)c1
The “activity change, negative = cytotoxicity” value of the first is higher: 7.14% for the first, -4.72% for the second.

First: C[C@]1(O)CC[C@H]2[C@@H]3CCC4=CC(=O)CC[C@]4(C)[C@@]3(F)[C@@H](O)C[C@@]21C
Second: O=c1oc2ccccc2c(O)c1C1CCCc2ccccc21 (stereo not given)
The “activity change, negative = cytotoxicity” value of the first is higher: 3.44% for the first, 0.577% for the second.

First: ClC(Cl)(Cl)C(Cl)(Cl)Cl
Second: CNNC
The “activity change, negative = cytotoxicity” value of the first is lower: 3.52% for the first, 3.61% for the second.

With NC(=S)C(N)=S the “activity change, negative = cytotoxicity” value was 1.1%.

Going from NC(=O)c1cc([N+](=O)[O-])cc([N+](=O)[O-])c1 to CNCC(=O)c1ccc(O)c(O)c1, the “activity change, negative = cytotoxicity” value rises from -3.1% [at 70.9 µM] to -2.69% [at 70.9 µM].

Going from c1cc2c(c(N3CCNCC3)c1)OCCO2 to CC1COC2(c3ccccc3Cl)c3cc(Cl)ccc3NC(=O)CN12 (stereo not given), the “activity change, negative = cytotoxicity” value falls from 2.23% [at 70.9 µM] to -0.761% [at 70.9 µM].

Compared with COP(=S)(OC)Oc1ccc(S(N)(=O)=O)cc1, CCC(=O)C(CCN(C)C)(c1ccccc1)c1ccccc1 is lower in “activity change, negative = cytotoxicity” value: -0.194% [at 70.9 µM] for the first, -8.15% [at 70.9 µM] for the second.

Going from Cc1ncsc1CCCl to Cc1ncc(CNC(=O)N(CCCl)N=O)c(N)n1, the “activity change, negative = cytotoxicity” value rises from -0.0907% [at 70.9 µM] to 0.0578% [at 70.9 µM].

For C=CCC1=C(C)[C@@H](OC(=O)[C@@H]2[C@@H](C=C(C)C)C2(C)C)CC1=O, the Potency was 50.5 µM (active).
